WT yeast gro inh = growth inhibition of WT strain, primary screen, mitochondrial fusion inhibitor project, WT and mutant strains, chemical genetic; mitochondrial fusion phenotypic screen; inhibition, % at 10 µM; 190,000 compounds, 2.1% hits; in the data active = inhibition above about 58%; tested in S. cerevisiae
INS promoter inh = inhibitors of insulin promoter-driven GFP, primary screen, imaging, TRM-6 cells (human fetal islet line), eGFP reporter, cell count; inhibition, % at 2 µM; 130,000 compounds, 0.9% hits; reporter expression induced with tamoxifen; AID 1273, 2008;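 active = inhibition above the mean plus 3 SD, with well images judged a real hit on visual review, cut at about 60% in these data, passing the limit was not always enough; inconclusive = inhibition over the cutoff but images rejected on review; inactive = inhibition not above the cutoff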
Lmaj promast = Leishmania major promastigote growth inhibition, primary screen; inhibition, % at 10 µM; Leishmania major promastigotes, resazurin fluorescence viability; 200,000 compounds, 9% hits; AID 1063, 2008; in the data active = inhibition above about 50%;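 note: promastigotes grown with compound for 44 hours at 28 °C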
Autophagy mod = autophagy modulators in MEF cells, primary screen, imaging, high-content, MEF GFP-LC3; MEF GFP-LC3 puncta imaging; test concentration mostly 10 µM; calls only at 10 µM (by protocol); 190,000 compounds, 0.98% hits; AID 463193, 2010;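 active = percentage of spot-positive cells more than 3 SD above its plate mean, without a fluorescence outlier flag or 80% toxicity; inconclusive = no clear call, values can overlap the other calls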;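 note: spot-positive cell cutoff set from DMSO-treated cells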
Insulin prom up = insulin promoter activators in MIN6 cells, imaging, high-content screening, mouse beta cells. AID 1625, 2009. 190,000 compounds, 0.3% hits. z-score at 5 µM. MIN6 insulin promoter-GFP reporter; stronger effect = higher value;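 active = z-score above 3 at 5 µM with at least 500 cells counted in the well; inconclusive = wells under 500 cells, flagged as cytotoxic or low count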
* marks the source's active call; other numbers are inactive results; i = inactive; u = inconclusive; x = no result shown; + = active, no number. An excerpt weighted towards active compounds, which were near 11% of everything screened.

SMILES	WT yeast gro inh	INS promoter inh	Lmaj promast	Autophagy mod	Insulin prom up
CC1(C)Cc2ccccc2-c2nc(NCCO)n(-c3ccccc3)c(=O)c21	9	x	-2	i	0.31
O=S(=O)(NCc1ccccc1)c1ccccc1Br	x	x	x	x	0.24
CCCOc1c(Br)cc(C2C3=C(CCCC3=O)N(CC)C3=C2C(=O)CCC3)cc1OC	13	6	39	i	-0.59
COc1ccc(/C=C2\CN(Cc3ccccc3)C/C(=C\c3ccc(OC)cc3)C2=O)cc1	-6	0	100*	i	0.04
CN1CCN(S(=O)(=O)c2ccc(-c3ccccc3)cc2)CC1	2	-4	86*	i	0.87
CSc1ccc(Cl)c(C(=O)NCCOc2cc(C)ccc2C(C)C)c1	62*	21	2	i	-0.18
Cn1c(=O)c(-c2cc(Br)ccc2N)nc2ccccc21	7	25	1	i	-0.37
O=C(O)CCC(=O)N1CN2CN(C(=O)CCC(=O)O)CC([N+](=O)[O-])(C2)C1	x	x	x	x	-0.42
CCOc1ccc(NS(=O)(=O)c2cnc(Cl)c(Cl)c2)cc1	71*	-71	-2	i	0.43
CCOC(=O)C1(CCOc2ccccc2)CCN(Cc2ccncc2)CC1	-1	-21	86*	i	-0.78
COc1cccc(C(=O)C2CCCN(C(=O)c3cccc(C#CC(C)(C)O)c3)C2)c1 (stereo not given)	-7	x	11	i	0.05
OCC1(Cc2ccccc2)CCCN(Cc2c[nH]c3ccccc23)C1 (stereo not given)	14	x	13	i	0.32
COC(=O)c1ccc(COc2ccc(-c3nnn(CC(=O)NC(C)(C)C)n3)cc2)cc1	-8	0	-3	i	-0.58
Cc1cc2nc(-c3ccc(NC(=O)C(C)C)cc3)oc2cc1C	-6	-26	90*	i	0.04
O=c1[nH][nH]c(-c2ccccc2O)c1C(C[N+](=O)[O-])c1ccccc1 (stereo not given)	-6	-7	98*	i	0.7
CCOC(=O)c1c(C)[nH]c2cc(Br)c(O)cc12	-1	35	17	i	-0.12
O=C(NCc1cccnc1)c1ccc(Br)s1	x	x	x	x	0.2
CCn1c(=O)cc(SCC(=O)N2CCN(C3CCCCC3)CC2)c2ccccc21	-4	-9	51*	i	-0.16
Cc1cccc(N2CCN(C(=O)CC(NC(=O)c3ccccc3Cl)c3ccccc3)CC2)c1C (stereo not given)	44	-6	95*	i	-0.05
CN(c1ccccc1C(=O)Nc1ccc(S(=O)(=O)N2CCOCC2)cc1)S(=O)(=O)c1ccccc1	-6	33	91*	i	0.22
C/C(=C\c1ccccc1)C(=O)N1CCN(c2cccc(C(F)(F)F)c2)CC1	47	24	55*	i	-0.56
CC(=O)c1cccc(NC(=O)c2cc(-c3ccc(C)cc3)on2)c1	11	50	62*	i	0.41
CCCCOc1ccc(C(=O)N2CC(C)OC(C)C2)cc1 (stereo not given)	21	35	-3	i	1.1
CNC(=S)NNc1nc(C)cc(C)n1	-1	x	-6	i	-0.29
Cn1c(=O)n(C)c2cc([N+](=O)[O-])c(N3CCN(S(=O)(=O)c4ccc(C(C)(C)C)cc4)CC3)cc21	74*	x	70*	i	-3.3
SMILES	WT yeast gro inh	INS promoter inh	Lmaj promast	Autophagy mod	Insulin prom up
O=C(/C=C(\c1ccc(Cl)cc1)n1cncn1)c1ccc(Cl)cc1	-5	48	74*	i	x
C/C(=N/NC(=O)CNc1ccc(Cl)cc1C)c1ccc(C)cc1	-8	29	-2	i	-0.61
CC1CCN(c2[nH]c(=S)c(C#N)c3c2CCCC3)CC1	5	59	100*	i	x
Cc1cc(NCCCN2CCOCC2)n2ncc(-c3ccccc3)c2n1	6	-13	32	i	0.59
COc1cc(/C=C2/CCc3ccccc3C2=O)cc(OC)c1OC	6	x	55*	i	-0.92
COc1ccc(C2CCCN2C(=O)Nc2ccc(F)cc2)cc1OC (stereo not given)	-14	40	-7	i	0.03
CCOC(=O)c1c(C)oc2ccc(NS(=O)(=O)c3ccc4c5c(cccc35)C(=O)N4)cc12	2	i	91*	i	-0.91
CN(C)c1cc(=O)n2c(n1)SCCC2	-13	18	-5	i	0.17
COCCN=C1Sc2nc3ccc(C)cc3cc2CN1Cc1ccco1	-12	x	60*	i	-0.32
O=C(/C=C/c1ccc(N2CCCCC2)c([N+](=O)[O-])c1)c1ccc(O)cc1	91*	83*	100*	i	-0.11

Screening results (PubChem)
